Rows were chosen to be rich in hits. Some 11% of all compounds tested hit in one or more screens of this group.
PLK1 PBD block = qHTS for Inhibitors of PLK1-PDB (polo-like kinase 1 - polo-box domain): Primary Screen; Plk1 PBD binding of FITC phosphopeptide, fluorescence polarization; Potency, µM, for the others: max response, negative = inhibition, hits mostly inhibitors; actives 2.8% (n = 360,000); note: series mostly up to about 57 µM; % is set by controls: 0 for no effect and ±100 for the full control effect; nearly all actives have a fitted effect of over 65% in size
BAZ2B inh = qHTS Assay for Inhibitors of BAZ2B; Potency, µM (titrated, usually from 114 µM), for inactives: at the top dose activity change, negative = inhibition, actives largely listed as inhibitors; AID 504333, 2011; AlphaScreen BAZ2B-H3K14Ac peptide displacement; actives 4.4% (n = 360,000); note: % is set by controls: 0 for no effect and ±100 for the full control effect; nearly all actives have a fitted effect of over 60% in size
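BAZ2B (50 nM) with biotin-H3(5-23)K14Ac peptide (50 nM) in PBS pH 7.4, 0.01% Tween-20, preformed 30 min, then compound 30 min at room temperature; top concentration 110uM. AlphaScreen streptavidin donor/nickel chelate acceptor beads (10 ug/mL final), 20 min dark, signal read.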
JMJD2A Tudor inh = qHTS Assay for Inhibitors of JMJD2A-Tudor Domain; Lysine-specific demethylase 4A (Homo sapiens), O75164; AlphaScreen JMJD2A-Tudor / H3K4me3 peptide binding; Potency, µM (titrated, usually from 114 µM), without a hit: top-dose activity change, negative = inhibition, usual class: inhibitors; actives 4.4% (n = 390,000); AID 504339, 2011; note: % is set by controls: 0 for no effect and ±100 for the full control effect; nearly all actives have a fitted effect of over 50% in size
VDR inh = Inhibitors of the vitamin D receptor (VDR): qHTS | actives 0.93% (n = 400,000) | Potency, µM, for inactives: max response, negative = inhibition, hits mostly inhibitors | VDR-SRC2-3 peptide fluorescence polarization, 2 h | Vitamin D3 receptor (Homo sapiens), P11473; note: % is set by controls: 0 for no effect and ±100 for the full control effect
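Inhibition of the VDR/SRC2-3 peptide interaction is quantified by fluorescence polarization. Compounds (23 nl, pintool) incubate with the reagents for 2 hours at ambient room temperature.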
G9a block = qHTS Assay for Inhibitors of Histone Lysine Methyltransferase G9a; AID 504332, 2011; G9a H3K9 monomethylation, AlphaScreen, 2 h; actives 8.8% (n = 350,000); Potency, µM (series often up to 102 µM), for the others: top-dose activity, negative = inhibition, hits mostly inhibitors; note: % is set by controls: 0 for no effect and ±100 for the full control effect; nearly all actives have a fitted effect of over 75% in size
Target sequence (Q96KQ7 913-1193 limits assumed): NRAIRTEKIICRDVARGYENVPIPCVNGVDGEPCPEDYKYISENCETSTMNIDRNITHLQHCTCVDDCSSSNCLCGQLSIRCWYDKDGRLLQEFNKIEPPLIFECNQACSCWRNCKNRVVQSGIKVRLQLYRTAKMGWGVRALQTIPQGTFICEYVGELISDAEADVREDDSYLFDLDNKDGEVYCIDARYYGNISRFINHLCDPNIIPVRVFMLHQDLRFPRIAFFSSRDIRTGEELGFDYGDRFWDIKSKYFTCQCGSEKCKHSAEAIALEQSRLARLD
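Enzyme 20 nM + cpd, 15 min RT; add b-H3K9 pep 500 nM / SAM 20 uM; 2 h RT; anti-H3K9me1 Ab 0.5 ug/mL + SA donor / anti-rabbit acceptor beads 20 ug/mL each, 10 min; AlphaScreen read.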
HP1b chromo inh = HTS for Inhibitors of HP1-beta Chromodomain Interactions with Methylated Histone Tails; actives 0.56% (n = 390,000); Chromobox protein homolog 1 (Homo sapiens), P83916; AlphaScreen HP1-beta / biotin-H3K9me3 peptide binding; Potency, µM (highest dose often 114 µM), for inactives: at the top dose activity change, negative = inhibition, hits mostly inhibitors; note: nearly all actives have a fitted effect of over 70% in size
Target sequence (P83916 whole entry, looked up): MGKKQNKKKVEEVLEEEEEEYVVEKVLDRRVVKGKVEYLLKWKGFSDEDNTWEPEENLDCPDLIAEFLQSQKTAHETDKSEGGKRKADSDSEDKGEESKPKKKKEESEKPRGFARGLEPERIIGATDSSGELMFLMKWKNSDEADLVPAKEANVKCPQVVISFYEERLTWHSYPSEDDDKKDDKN
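AlphaScreen: HP1-beta (50 nM) preformed 30 min with biotin-H3(1-18)K9me3 peptide (50 nM) in PBS pH 7.4, 0.01% Tween-20. Compound added for 30 min at RT, then streptavidin donor/nickel chelate acceptor beads (10 ug/mL) for 30 min.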
Numbers without * were called inactive; u = inconclusive; x = not tested or not shown; [ ] = another dose, or the depositor's remark. Calls come from the whole dose curve; as a rule, active = well fitted curve in the direction sought with a large enough effect; inconclusive = small, poorly fitted or top-dose-only effect, or another doubt; inactive = no such curve, though single readings can be large; an effect the other way counts as inactive or inconclusive. Potency is the fitted concentration of half-maximal effect.

SMILES	PLK1 PBD block	BAZ2B inh	JMJD2A Tudor inh	VDR inh	G9a block	HP1b chromo inh
CNC(=O)c1sc2nc(-c3ccc(OC)cc3)cn2c1C	-3%	u	-31%	-1%	50µM*	14%
COC(=O)c1ccccc1NC(=O)CSc1nc(N)cc(=O)[nH]1	4%	56µM*	u	-17%	50µM*	u
O=C(Nc1ccc(N2CCCC2)cc1)c1ccc(Br)cc1	-3%	u	-31%	3%	x	12%
CCOC(=O)C1=C(C)N=c2s/c(=C\c3ccc(OCC(=O)O)cc3)c(=O)n2C1c1ccccc1 (stereo unspecified)	u	u	-32%	u	15%[12.7 µM]	6%
C=CCc1cc(Cl)ccc1OCCN1CC(C)OC(C)C1 (stereo unspecified)	-3%	u	2.2µM*	-6%	4.5µM*	u
O=C(NCc1ccco1)c1ccccc1NS(=O)(=O)c1ccc(Cl)s1	u	u	u	-26%	20µM*	10%
CCOc1ncccc1C(=O)Nc1ccc(OC)c(S(=O)(=O)N2CCCCC2)c1	3%	0%	4%	-1%	6%	36%
NS(=O)(=O)c1ccc(NC(=O)COc2ccc(C(=O)c3ccc(F)cc3)cc2)cc1	3%	-14%	-4%	21%	25%[12.7 µM]	36%
COCCCN1C(=O)C(=O)/C(=C(/O)c2ccc(OC)cc2)C1c1cccc(OC)c1 (stereo unspecified)	1%	-35%	-8%	4%	u	22%
COc1ccc(CCNc2ccc(C(CC(N)=O)NC(=O)c3cc(OC)ccc3OC)cc2[N+](=O)[O-])cc1 (stereo unspecified)	1%	32µM*	u	16%	45µM*	-19%
CN(C)CCCN(C(=O)c1ccc2c(c1)CCCC2)c1nc2c(F)cccc2s1	-12%	u	45µM*	-17%	u	u
CCOC(=O)c1ccc(S(=O)(=O)Nc2nc3cc(S(=O)(=O)NC4=NCCCCC4)ccc3s2)cc1	24µM*	x	89µM*	u	3.5µM*	-22%
Cc1[nH]n(-c2ccccc2)c(=O)c1C(=O)c1cccc(F)c1	-3%	-18%	-21%	-4%	x	42%
COc1ccc(C(=O)CSc2ccc(-c3ccco3)nn2)cc1	-16%	50µM*	-32%	-21%	22µM*	22%
O=C1c2ccccc2C(=O)N1OS(=O)(=O)c1ccc(F)cc1	5.3µM*	-32%	9%	-2%	2.2µM*	41%
Cc1cccc(CN(CC(=O)N/N=C/c2ccco2)S(=O)(=O)c2ccc(Cl)cc2)c1	-20%	50µM*	79µM*	7%	u	u
Cc1cc(C(=O)N2CCC(Cc3ccccc3)CC2)ccc1[N+](=O)[O-]	1%	-20%[57.1 µM]	-25%	-15%	u	3%
C/C(=N\N1CCN(c2ccccc2)CC1)c1ccco1	u	u	-15%	-9%	56µM*	1%
CC1CC(C)CN(C(=O)CCc2nnc3ccc(N4CCCCC4)nn23)C1 (stereo unspecified)	30µM*	-22%	40µM*	-17%	79µM*	11%
O=C(CCCN1C(=O)/C(=C/c2ccccc2Cl)SC1=S)NNC(=O)c1ccccc1	2%	-5%	-10%	4%	34%[59 µM]	22%
NC(=S)N/N=C\c1c2ccccc2cc2ccccc12	u	-37%	-35%	-5%	7.1µM*	0%
Cn1nnnc1SCC(=O)Nc1nc2c(s1)CCCC2	-3%	8%	-29%	-9%	-4%[12.7 µM]	18%
O=S(=O)(Nc1ccc(N2CCOCC2)cc1)c1ccc(F)cc1	2%	-27%	-17%	7%	u	0%
COC(=O)c1c(NC(=O)c2ccccc2)sc(C(=O)c2ccccc2)c1C	2%	67%	-14%	15%	-15%[59 µM]	21%
Cc1cc2cc3c(cc2nc1SCC(=O)N1CCN(C(=O)c2ccco2)CC1)OCO3	-16%	-34%	-35%	-7%	50µM*	-13%
SMILES	PLK1 PBD block	BAZ2B inh	JMJD2A Tudor inh	VDR inh	G9a block	HP1b chromo inh
CCOc1ccccc1CNC(=O)CN1C(=O)CCn2nc(-c3cn(C)c4ccccc34)cc21	x	-12%	-24%	10%	-5%[59 µM]	0%[57 µM]
COc1cccc(CN2CCN(Cc3cc(OC)c(OC)c(OC)c3)CC2)c1OC	-7%	56µM*	7.9µM*	-3%	2.8µM*	u
O=C(CN1CCN(C(=O)c2ccco2)CC1)Nc1ccc(Cl)c(S(=O)(=O)N2CCOCC2)c1	-3%	x	-5%	-7%	56µM*	24%
CCOC(=O)c1cccc(NC(=O)CN2C(=O)c3ccccc3Sc3ncccc32)c1	x	-26%	-17%	13%	-1%[59 µM]	31%
CN(Cc1ccccc1)C(=O)COC(=O)CN1C(=O)c2ccccc2C1=O	-3%	x	-17%	3%	x	19%
CCCOC(=O)NCCCN(C)C	x	x	x	-2%	x	x
NC(=O)c1cc(S(=O)(=O)NCC2CCC(C(=O)Nc3cccc(Cl)c3)CC2)cs1 (stereo unspecified)	x	-2%	-8%	4%	6%[59 µM]	11%
COc1cc(/C=N/NC(=O)C(Cc2c[nH]c3ccccc23)NC(=O)OCc2ccccc2)cc([N+](=O)[O-])c1O (stereo unspecified)	u	45µM*	40µM*	-21%	8.9µM*	u
FC(F)(F)c1cnc(NNC(=S)Nc2cccnc2)c(Cl)c1	u	-1%	-35%	-19%	22µM*	-2%
Cc1ccc(/C=c2\sc3nc(-c4ccco4)nn3c2=O)o1	9.5µM*	50µM*	-16%[11.4 µM]	-9%	18µM*	22µM*
CCOc1ccccc1C(O)C1=CC(=O)c2ccccc2C1=O (stereo unspecified)	u	x	25µM*	-24%	x	-21%

Screening results from PubChem.
